In ChEMBL document CHEMBL3988442, “University of Dundee, Small-Polar-MMV Screening Library” (2021) one finds Percent Effect data, which are given here for 46 molecules.

In test [1] the target is T1, Aspartate--tRNA(Asp/Asn) ligase (Mycobacterium tuberculosis (strain ATCC 25618 / H37Rv)) (UniProt P9WFW3). Also: in the data most compounds retested in dose-response had high values.
T1 sequence (whole entry): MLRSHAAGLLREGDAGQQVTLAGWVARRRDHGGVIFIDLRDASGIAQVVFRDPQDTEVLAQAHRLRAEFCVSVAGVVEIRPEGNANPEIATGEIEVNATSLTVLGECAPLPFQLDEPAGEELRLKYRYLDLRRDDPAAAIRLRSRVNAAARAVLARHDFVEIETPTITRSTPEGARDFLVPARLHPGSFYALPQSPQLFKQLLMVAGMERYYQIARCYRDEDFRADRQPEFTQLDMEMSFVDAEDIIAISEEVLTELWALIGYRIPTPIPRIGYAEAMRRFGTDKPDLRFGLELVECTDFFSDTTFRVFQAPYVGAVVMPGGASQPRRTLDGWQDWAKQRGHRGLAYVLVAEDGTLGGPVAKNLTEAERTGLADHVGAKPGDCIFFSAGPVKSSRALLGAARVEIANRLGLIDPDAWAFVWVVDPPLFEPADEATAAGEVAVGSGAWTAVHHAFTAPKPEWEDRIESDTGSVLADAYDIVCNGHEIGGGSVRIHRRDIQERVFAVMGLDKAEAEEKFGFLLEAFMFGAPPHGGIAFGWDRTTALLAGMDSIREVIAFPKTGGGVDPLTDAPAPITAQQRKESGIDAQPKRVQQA
The test can be described thus: Assay for Asp RNA synthetase-1 from Mycobacterium tuberculosis. Type of test: functional. On the set-up: scale not given: direction of the effect not stated beside the values. Conditions: 30 µM.

For test [2], the target named is Shiga toxin 2 (Escherichia coli O157:H7) (UniProt P09385+P09386). The test can be described thus: E. coli 0.157:H7 Shiga Toxin SOP - stx2 screening assay. It is filed as functional. Conditions: 30 µM. More on the design: scale not given: direction of the effect not stated beside the values.

As for `CN(C)C(=O)N1CCN(Cc2cnn(C)c2)CC2(CNC(=O)C2)C1` (configuration not stated), the figures for the Percent Effect in test [1] and in test [2] were 2.15% and -5.82%, respectively.
For the molecule `O=C(c1cccc(CNCC2CNc3ccnn3C2)c1)N1CCCC1` (configuration not stated), the figures for the Percent Effect in test [1] and in test [2] were -1.15% and -3.83%, respectively.
Consider `CC(COc1ccc(F)cc1F)NC(=O)NCCN1CCOCC1` (configuration not stated), for which the Percent Effect in test [1] is -1.71%; in test [2], -3.82%.
For the molecule `CCN(Cc1ccc2c(c1)OCCO2)C(=O)NC(C)Cn1ccnc1` (configuration not stated), the Percent Effect in test [1] is 5.58%; in test [2] it was -4.95%.
With `Cc1ccc(C(CNCC2CC2)N2CCOCC2)s1` (configuration not stated), the Percent Effect in test [1] is 3.84%; in test [2] it was -22.1%.
In the case of `Cc1cccc(CN2C(=O)CCC23CCN(c2ncc(F)cn2)CC3)n1`, the Percent Effect was -0.66% in test [1] and -5.21% in test [2].
`COc1cc(C(=O)NS(=O)(=O)c2cccc(C#N)c2)ccc1C`: the Percent Effect was -2.04% in test [1] and -1.16% in test [2].
Regarding `CCn1nc(-c2ccccc2F)ccc1=O`, the values for the Percent Effect in test [1] and in test [2] were 0.691% and -6.78%, respectively.
On the same counts, the results for `COC[C@H]1CCC[C@]12CN(CCc1ccccc1)CCO2` are -1.02% and -22%.
For `O=C1NC2(CCN(C(=O)Cc3ccsc3)CC2)CC1c1ccncc1` (configuration not stated) the same measures were 1.5% and -5.98%.
As for `CCn1ccnc1CN1CCCN(C(=O)c2cc(Cl)c[nH]2)CC1`, the figures for the Percent Effect in test [1] and in test [2] were -5.23% and -18.9%, respectively.
Turning to `Cn1cnnc1C1CCCN(C(=O)Cc2ccc3c(c2)OCCO3)C1` (configuration not stated), the values for the Percent Effect in test [1] and in test [2] were -2.39% and 11.9%, respectively.
On the same counts, the results for `Cn1ncc2c(N3CCN(C(N)=O)CC3)nc(C3CCCC3)nc21` are 1.25% and -24.2%.
Take `Cc1cncc(C2CCCN(C(=O)c3ccc(C)[nH]c3=O)C2)n1` (configuration not stated): the Percent Effect in test [1] was 0.25%; in test [2], -13%.
With `CC(C)Oc1ncc(C(=O)N2CCC(NC(=O)C3CC3)CC2)cc1Cl`, the Percent Effect in test [1] was -4.56%; in test [2] it was -46.9%.
On to `Cc1nnc(N2CCC(CN(C)C(C)C)CC2)c(C#N)c1C`, for which the Percent Effect in test [1] was -0.173%; in test [2], -25%.
On the same counts, the results for `O=C(O)c1coc(COc2cccc(F)c2)n1` are -2.21% and -2.73%.
In the case of `CCCn1[nH]cc/c1=N\C(=O)CN1CCn2c(nnc2C2CC2)C1`, the Percent Effect in test [1] was -2.17%; in test [2], 25.6%.
As for `CN(C)S(=O)(=O)N1C[C@@H](Oc2ccccn2)[C@H]2OCCC[C@H]21`, the results for the Percent Effect in test [1] and in test [2] were 2.06% and -15.9%, respectively.
With `COC(=O)c1ccc(N2CCN(C(=O)c3cnn(C)c3)C(C)C2)cc1` (configuration not stated), the figures for the Percent Effect in test [1] and in test [2] were 0.343% and -15.2%, respectively.
Regarding `C[C@@H]1CN(C(=O)c2ccc(C#N)nc2)C[C@@]1(O)C1CC1`, the Percent Effect in test [1] is 0.0335%; in test [2], -1.27%.
With `CC(C(=O)NCCCn1ccnc1)n1cc(Br)cn1` (configuration not stated), the Percent Effect was 3.33% in test [1] and -54.3% in test [2].
With `Cc1cc(C2CCCN2CCCS(=O)(=O)c2ccccc2)no1` (configuration not stated), the Percent Effect is -1.06% in test [1] and -12.2% in test [2].
As to `Cc1ncccc1O[C@H]1CCN(C(=O)c2cccs2)CC[C@@H]1O`, the Percent Effect in test [1] is 4.9%; in test [2], 6.92%.
Take `CCc1ncncc1C(=O)NCCN1CCC(C)CC1`: the Percent Effect is -3.79% in test [1] and 5.13% in test [2].
For `Cn1ccc(C(=O)N2CCCC(n3cncn3)C2)cc1=O` (configuration not stated) the same measures were -4.15% and -5.76%.
For `O=C(Nc1ccccc1)N1CCn2nnc(COc3cccnc3)c2C1`, the Percent Effect is 9.35% in test [1] and -2.97% in test [2].
As to `O=C(N[C@@H]1CCNC[C@H]1O)c1ccc(F)c(Cl)c1`, the Percent Effect in test [1] was -0.19%; in test [2] it was 12.3%.
As for `CN1N=C(C(=O)N2CCCC(CCc3c(F)cccc3F)C2)CCC1=O` (configuration not stated), the figures for the Percent Effect in test [1] and in test [2] were -2.6% and 9.43%, respectively.
Take `CCOc1ccccc1C(CC(=O)Nc1ccccc1F)NC(C)=O` (configuration not stated): the Percent Effect in test [1] is -4.12%; in test [2], 31.5%.
Take `Cn1cc(NS(=O)(=O)c2ccc(OC(F)(F)F)cc2)ccc1=O`: the Percent Effect is 51.5% in test [1] and -3.73% in test [2].
With `COc1ccc(CN(C)CC2CCCN2c2cccnn2)cc1F` (configuration not stated), the figures for the Percent Effect in test [1] and in test [2] were 0.346% and 3.14%, respectively.
Take `Cc1nnc(NC(=O)CN(C)CC2CCCN2c2cccnn2)s1` (configuration not stated): the Percent Effect in test [1] is 0.577%; in test [2], -34.1%.
For `CNC(=O)[C@@H]1C[C@H]2CN(Cc3nccs3)C[C@H]2N1C` the same measures were 1.25% and -17%.
With `CCc1nc(CN2CCCC(NCc3nc4cccnc4[nH]3)C2)no1` (configuration not stated), the Percent Effect is -3% in test [1] and -27.7% in test [2].
On to `CCNC(=O)[C@@H]1C[C@H](NC(=O)c2ccccc2C#N)CN1CCCSC`, for which the Percent Effect in test [1] was -0.866%; in test [2], 0.196%.
For `CC(C)c1nn(C)c(N(C)C)c1CNCc1cccc(CN(C)C)c1`, the Percent Effect in test [1] amounted to 2.36%; in test [2] it was 31.8%.
For `O=C1COC2(CCN(Cc3ccoc3)CC2)CN1c1ccsc1`, the Percent Effect was 4.25% in test [1] and -18.4% in test [2].
Regarding `Cc1cccc(Cn2ccc(NS(C)(=O)=O)n2)c1`, the Percent Effect in test [1] is 6.96%; in test [2], -21.6%.
For `CC(C)n1c(=O)nc2n1C(=O)N(c1ccc(F)cc1)C2` the same measures were 2.49% and 2.99%.
On the same counts, the results for `CC(NC(=O)CNCCn1cccn1)c1ccc2c(c1)OCCO2` (configuration not stated) are -3.06% and 8.04%.
On the same counts, the results for `NC(=O)c1cccc(CC2CCN(C(=O)CCCN3CCOCC3)C2)c1` (configuration not stated) are 6.21% and -6.5%.
In the case of `CC(Cn1cncn1)NCc1nncn1C1CCCCC1` (configuration not stated), the Percent Effect in test [1] is -4.88%; in test [2], 2.43%.
Take `CN(Cc1ccc(F)cc1)C(=O)CN1CCCC(Cn2cncn2)C1` (configuration not stated): the Percent Effect is -5.51% in test [1] and 5.36% in test [2].
As to `O=C(NCC1CC1)[C@H]1C[C@H]2OCC[C@H]2N(Cc2ccsc2)C1`, the Percent Effect in test [1] is 4.96%; in test [2] it was 13.4%.
Regarding `Cc1cc(C)n(CC2CCCN2CCc2ccncc2)n1` (configuration not stated), the Percent Effect was -1.26% in test [1] and -7.41% in test [2].
